Reference: the supplement of paper PMC10849652
The full data set covers some 8,800 targets. This sample favours those with a hit. About 0.5% of all pairs of compound and target were hits. Unmarked numbers belong to inactive results.

What was measured:
Test in all cases: log2 fold change, soluble protein after heating vs DMSO (PISA); higher = thermal stabilisation; K562 lysate, 10 uM; active = over 0.2 and 3.5 SD of the protein, either way, in both replicates (recomputed)
erlotinib = compound: C#Cc1cccc(Nc2ncnc3cc(OCCOC)c(OCCOC)cc23)c1 [erlotinib]
Procedure, shortened: (§1)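 Thermal stability, expressed as log-two fold change relative to solvent controls, is given from duplicates. Crude K562 extract in PBS pH 7.4 with 1 mM MgCl2, at 1 mg/mL protein, was treated with 10 μM compound for 30 min and heated in aliquots for 3 min across 48°C-58°C. After pooling, adjustment to 0.5% NP-40 at 4°C and centrifugation at 21,000xg for 90 min, supernatant protein was measured by TMTpro 16plex LC-MS/MS with channel sums equalised.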

[1] = compound: C/C(=N\NC(=O)C1=CC(=CC=C1)S(=O)(=O)N2CCOCC2)/C3=C(C=CC(=C3)Cl)O
Procedure, shortened: as §1

[2] = compound: C1=CC(=CC=C1C2=NC3=C(N2)C=C(C=C3)C(=O)N)OC4=CC=C(C=C4)Cl
Procedure, shortened: as §1

[3] = compound: C1=CC2=C(C=CC(=C2)/C=C\3/C(=O)NC(=NCC4=CC=CS4)S3)N=C1
Procedure, shortened: as §1

[4] = compound: C1=CC2=NC=CN=C2C=C1/C=C/3\C(=O)NC(=O)S3
Procedure, shortened: as §1

[5] = compound: C1=CC=C(C=C1)C2=NC(=C(N2)C3=CC=NC=C3)C4=CC(=C(C=C4)Cl)O
Procedure, shortened: as §1

[6] = compound: C1=CC=C2C(=C1)C3=NNC4=CC=CC(=C43)C2=O
Procedure, shortened: as §1

[7] = compound: C1CCN(C1)C(=O)NC2=CC=CC(=C2)NC3=NC=C(C(=N3)NCCC4=CN=CN4)Br
Procedure, shortened: as §1

[8] = compound: C1CN(CCC1(CC2=CC=C(C=C2)Cl)N)C3=NC=NC4=C3C=CN4
Procedure, shortened: as §1

IRAK-1-4 Inhibitor I = compound: C1COCCN1CCN2C3=CC=CC=C3N=C2NC(=O)C4=CC(=CC=C4)[N+](=O)[O-] [IRAK-1-4 Inhibitor I]
Procedure, shortened: as §1

ibrutinib = compound: C=CC(=O)N1CCC[C@@H](n2nc(-c3ccc(Oc4ccccc4)cc3)c3c(N)ncnc32)C1 [ibrutinib]
Procedure, shortened: as §1

[9] = compound: CC(=O)c1cnc2ccc(-c3cc(Cl)c(O)c(Cl)c3)nc2c1N[C@H]1CC[C@H](CN(C)C)CC1
Procedure, shortened: as §1

ralimetinib = compound: CC(C)(C)Cn1c(N)nc2ccc(-c3[nH]c(C(C)(C)C)nc3-c3ccc(F)cc3)nc21 [ralimetinib]
Procedure, shortened: as §1

[10] = compound: CC(C)(O)CC(=O)NCCn1ccc2ncnc(Nc3ccc(Oc4cccc(C(F)(F)F)c4)c(Cl)c3)c21
Procedure, shortened: as §1

[11] = compound: CC(C)C1=C2N=C(C=C(N2N=C1)NCC3=CC=CC=C3)NCCCCCCN
Procedure, shortened: as §1

[12] = compound: CC1=C(C(CC(=O)N1)C2=CC=C(C=C2)C(F)(F)F)C(=O)NC3=C(C=C4C(=C3)C=NN4)F
Procedure, shortened: as §1

[13] = compound: CC1=C(C2=C(C=C1)C(=O)C3=CC=CC=C3N2CCCN)C
Procedure, shortened: as §1

[14] = compound: CC1=C(C=C(C=C1)NC(=O)C2=CC(=CC=C2)C(C)(C)C#N)NC3=CC4=C(C=C3)N=CN(C4=O)C
Procedure, shortened: as §1

[15] = compound: CC1=C(C=C(C=C1)NC(=O)C2=CC(=CC=C2)N(C)C)NC(=O)C3=CC=C(C=C3)O
Procedure, shortened: as §1

[16] = compound: CC1=CC=C(C=C1)SC2=C3C=C(SC3=CN=C2)C(=O)N
Procedure, shortened: as §1

UniProt P11413, sequence (P11413 whole entry, looked up): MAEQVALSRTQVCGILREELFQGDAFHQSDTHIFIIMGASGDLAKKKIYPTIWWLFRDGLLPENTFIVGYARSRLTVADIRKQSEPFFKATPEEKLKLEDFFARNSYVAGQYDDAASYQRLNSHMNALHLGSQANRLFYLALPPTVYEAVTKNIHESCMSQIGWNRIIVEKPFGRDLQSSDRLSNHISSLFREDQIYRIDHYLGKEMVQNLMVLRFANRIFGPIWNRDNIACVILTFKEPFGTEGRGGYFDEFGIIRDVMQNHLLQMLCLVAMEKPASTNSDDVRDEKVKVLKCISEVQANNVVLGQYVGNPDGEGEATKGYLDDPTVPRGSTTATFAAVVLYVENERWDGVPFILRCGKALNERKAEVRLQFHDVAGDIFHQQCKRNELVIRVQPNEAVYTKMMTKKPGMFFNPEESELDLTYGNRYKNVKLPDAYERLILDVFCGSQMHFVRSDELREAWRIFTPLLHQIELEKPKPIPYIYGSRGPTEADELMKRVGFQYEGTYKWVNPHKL
UniProt P41567, sequence (P41567 whole entry, looked up): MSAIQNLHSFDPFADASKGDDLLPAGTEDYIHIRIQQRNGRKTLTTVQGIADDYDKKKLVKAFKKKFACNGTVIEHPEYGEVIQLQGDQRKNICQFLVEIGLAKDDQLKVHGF
UniProt Q9H410, sequence (Q9H410 whole entry, looked up): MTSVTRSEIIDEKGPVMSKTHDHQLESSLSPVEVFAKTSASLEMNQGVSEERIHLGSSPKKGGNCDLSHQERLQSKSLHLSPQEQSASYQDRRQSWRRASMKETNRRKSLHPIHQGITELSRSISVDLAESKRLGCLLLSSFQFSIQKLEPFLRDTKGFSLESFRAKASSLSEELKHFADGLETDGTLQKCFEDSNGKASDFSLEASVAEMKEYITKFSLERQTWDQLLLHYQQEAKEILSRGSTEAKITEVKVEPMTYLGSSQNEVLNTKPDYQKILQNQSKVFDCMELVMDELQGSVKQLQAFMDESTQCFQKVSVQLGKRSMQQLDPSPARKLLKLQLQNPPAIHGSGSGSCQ
UniProt P54852, sequence (P54852 whole entry, looked up): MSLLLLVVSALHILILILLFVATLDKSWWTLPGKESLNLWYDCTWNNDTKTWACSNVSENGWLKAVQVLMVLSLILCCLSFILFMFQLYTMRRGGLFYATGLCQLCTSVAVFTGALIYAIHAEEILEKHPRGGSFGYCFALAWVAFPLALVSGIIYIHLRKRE
UniProt Q14C86, sequence (Q14C86 whole entry, looked up): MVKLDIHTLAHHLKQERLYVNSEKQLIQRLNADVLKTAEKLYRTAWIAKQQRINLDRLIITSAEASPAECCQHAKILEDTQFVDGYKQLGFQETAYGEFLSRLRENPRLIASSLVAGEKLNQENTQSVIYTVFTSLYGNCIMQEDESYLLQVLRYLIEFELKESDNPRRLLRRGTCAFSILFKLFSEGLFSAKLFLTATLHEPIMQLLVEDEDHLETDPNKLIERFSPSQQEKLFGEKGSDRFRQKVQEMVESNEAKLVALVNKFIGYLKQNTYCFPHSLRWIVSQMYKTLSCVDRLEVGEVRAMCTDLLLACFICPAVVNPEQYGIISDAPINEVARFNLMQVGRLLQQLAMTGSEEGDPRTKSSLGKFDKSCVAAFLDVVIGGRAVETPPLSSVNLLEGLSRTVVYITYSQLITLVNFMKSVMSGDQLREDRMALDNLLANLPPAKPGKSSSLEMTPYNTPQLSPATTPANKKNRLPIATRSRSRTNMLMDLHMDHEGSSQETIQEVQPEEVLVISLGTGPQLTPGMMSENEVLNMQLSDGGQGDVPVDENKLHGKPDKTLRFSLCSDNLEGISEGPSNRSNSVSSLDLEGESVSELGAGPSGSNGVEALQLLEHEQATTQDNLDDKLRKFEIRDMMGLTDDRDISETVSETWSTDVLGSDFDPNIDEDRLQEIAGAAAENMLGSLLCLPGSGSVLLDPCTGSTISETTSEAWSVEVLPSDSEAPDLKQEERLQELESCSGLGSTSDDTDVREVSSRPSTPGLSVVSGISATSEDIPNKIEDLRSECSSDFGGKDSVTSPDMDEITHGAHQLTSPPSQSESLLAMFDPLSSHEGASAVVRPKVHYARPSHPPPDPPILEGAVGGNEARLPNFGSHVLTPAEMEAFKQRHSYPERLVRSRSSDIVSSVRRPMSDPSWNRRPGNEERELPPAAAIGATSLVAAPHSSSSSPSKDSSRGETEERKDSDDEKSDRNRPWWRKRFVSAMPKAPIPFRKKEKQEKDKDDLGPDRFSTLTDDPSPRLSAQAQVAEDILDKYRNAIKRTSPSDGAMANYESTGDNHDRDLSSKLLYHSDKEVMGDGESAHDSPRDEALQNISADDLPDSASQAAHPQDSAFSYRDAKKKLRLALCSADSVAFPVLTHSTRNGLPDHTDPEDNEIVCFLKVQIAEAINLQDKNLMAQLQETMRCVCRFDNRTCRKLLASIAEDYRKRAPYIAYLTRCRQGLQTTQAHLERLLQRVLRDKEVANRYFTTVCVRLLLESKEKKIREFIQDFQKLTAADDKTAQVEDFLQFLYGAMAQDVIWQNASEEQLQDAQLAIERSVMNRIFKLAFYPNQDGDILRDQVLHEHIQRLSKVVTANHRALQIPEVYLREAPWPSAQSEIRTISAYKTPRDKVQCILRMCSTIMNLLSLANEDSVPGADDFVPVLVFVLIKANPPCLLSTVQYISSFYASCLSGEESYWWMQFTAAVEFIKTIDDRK
UniProt O95571, sequence (O95571 whole entry, looked up): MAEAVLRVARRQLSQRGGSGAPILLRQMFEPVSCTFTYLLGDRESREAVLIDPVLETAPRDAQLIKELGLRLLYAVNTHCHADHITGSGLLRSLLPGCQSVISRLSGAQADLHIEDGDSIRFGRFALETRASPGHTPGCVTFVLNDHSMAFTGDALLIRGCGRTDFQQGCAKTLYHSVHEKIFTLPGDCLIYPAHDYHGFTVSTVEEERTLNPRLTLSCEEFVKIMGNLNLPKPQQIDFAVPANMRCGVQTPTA
UniProt O75521, sequence (O75521 whole entry, looked up): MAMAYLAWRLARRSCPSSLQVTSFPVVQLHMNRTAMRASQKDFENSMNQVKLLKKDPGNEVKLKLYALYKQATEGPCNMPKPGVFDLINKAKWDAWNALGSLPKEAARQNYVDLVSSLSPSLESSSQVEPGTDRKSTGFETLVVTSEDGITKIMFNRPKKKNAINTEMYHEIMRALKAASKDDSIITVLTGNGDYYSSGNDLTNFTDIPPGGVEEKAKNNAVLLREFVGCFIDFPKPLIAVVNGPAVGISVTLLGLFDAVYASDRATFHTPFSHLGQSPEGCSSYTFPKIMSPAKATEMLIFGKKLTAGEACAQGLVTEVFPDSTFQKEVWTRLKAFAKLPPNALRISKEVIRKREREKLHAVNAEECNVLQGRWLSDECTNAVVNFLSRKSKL
UniProt Q8N6R0, sequence (Q8N6R0 whole entry, looked up): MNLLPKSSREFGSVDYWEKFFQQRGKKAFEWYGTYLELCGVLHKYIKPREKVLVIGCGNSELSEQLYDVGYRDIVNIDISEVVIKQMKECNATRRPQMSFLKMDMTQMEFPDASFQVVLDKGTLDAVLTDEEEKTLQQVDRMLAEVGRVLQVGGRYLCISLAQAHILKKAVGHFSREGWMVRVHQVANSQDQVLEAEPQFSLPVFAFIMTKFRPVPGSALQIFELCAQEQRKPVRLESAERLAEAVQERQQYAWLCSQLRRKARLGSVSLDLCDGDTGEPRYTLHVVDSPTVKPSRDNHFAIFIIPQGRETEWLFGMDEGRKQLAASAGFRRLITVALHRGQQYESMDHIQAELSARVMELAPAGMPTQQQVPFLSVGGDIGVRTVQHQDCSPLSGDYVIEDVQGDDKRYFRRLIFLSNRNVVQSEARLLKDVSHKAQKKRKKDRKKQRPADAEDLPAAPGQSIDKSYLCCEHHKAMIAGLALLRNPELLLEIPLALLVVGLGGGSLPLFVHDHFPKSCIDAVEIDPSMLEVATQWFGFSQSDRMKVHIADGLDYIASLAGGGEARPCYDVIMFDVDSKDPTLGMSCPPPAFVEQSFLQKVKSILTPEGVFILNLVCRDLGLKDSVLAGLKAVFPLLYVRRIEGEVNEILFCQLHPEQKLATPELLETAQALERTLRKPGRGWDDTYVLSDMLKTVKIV
UniProt Q15717, sequence (Q15717 whole entry, looked up): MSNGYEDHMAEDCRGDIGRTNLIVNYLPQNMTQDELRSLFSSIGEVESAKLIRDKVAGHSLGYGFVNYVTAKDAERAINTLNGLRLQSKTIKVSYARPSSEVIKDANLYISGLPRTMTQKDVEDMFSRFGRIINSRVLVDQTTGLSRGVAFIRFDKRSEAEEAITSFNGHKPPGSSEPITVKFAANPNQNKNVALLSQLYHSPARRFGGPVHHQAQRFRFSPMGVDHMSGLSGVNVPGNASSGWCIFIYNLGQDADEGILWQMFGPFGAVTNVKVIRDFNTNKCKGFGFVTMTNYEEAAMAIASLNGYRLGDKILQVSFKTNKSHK
UniProt Q9Y285, sequence (Q9Y285 whole entry, looked up): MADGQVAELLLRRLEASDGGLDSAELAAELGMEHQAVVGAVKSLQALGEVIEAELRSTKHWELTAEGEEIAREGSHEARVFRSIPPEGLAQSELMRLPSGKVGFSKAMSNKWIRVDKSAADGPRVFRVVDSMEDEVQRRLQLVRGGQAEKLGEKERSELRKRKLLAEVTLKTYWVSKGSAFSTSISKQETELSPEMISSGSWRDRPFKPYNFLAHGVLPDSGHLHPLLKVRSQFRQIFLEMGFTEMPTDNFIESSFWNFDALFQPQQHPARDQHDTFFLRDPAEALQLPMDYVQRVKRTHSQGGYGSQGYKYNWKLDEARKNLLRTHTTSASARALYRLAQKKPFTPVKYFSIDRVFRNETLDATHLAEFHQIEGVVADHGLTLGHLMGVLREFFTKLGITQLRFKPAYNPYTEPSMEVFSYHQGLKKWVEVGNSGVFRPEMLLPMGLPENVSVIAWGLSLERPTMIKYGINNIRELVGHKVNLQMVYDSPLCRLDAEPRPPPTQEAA

Target	log2 fold change (erlotinib)	log2 fold change [1]	log2 fold change [2]	log2 fold change [3]	log2 fold change [4]	log2 fold change [5]	log2 fold change [6]	log2 fold change [7]	log2 fold change [8]	log2 fold change (IRAK-1-4 Inhibitor I)	log2 fold change (ibrutinib)	log2 fold change [9]	log2 fold change (ralimetinib)	log2 fold change [10]	log2 fold change [11]	log2 fold change [12]	log2 fold change [13]	log2 fold change [14]	log2 fold change [15]	log2 fold change [16]
ECI2 (UniProt O75521)	0.032	0.01	0.024	-0.011	0.022	-0.019	-0.111	-0.03	0.045	0.054	0.01	-0.027	-0.033	-0.049	-0.015	-0.013	-0.008	0.013	0.007	0
GAPVD1 isoform 6 (UniProt Q14C86)	0.01	0	-0.051	0.01	0.019	0	-0.013	0.007	-0.025	-0.015	0.005	0.003	0.031	-0.004	-0.018	0.028	0.008	0.003	0.011	0.018
EMP3 (UniProt P54852)	0.008	-0.015	0.018	0.017	0.004	0	0.007	-0.002	0.029	0.053	0.045	-0.012	0.088	-0.081	0	0.013	-0.003	0.041	-0.036	-0.01
EP400 isoform 5 (UniProt Q96L91)	0.045	0.01	-0.007	-0.023	-0.042	-0.003	-0.074	-0.027	-0.023	-0.005	-0.061	-0.018	0.02	-0.033	-0.027	0.047	-0.014	0.016	0.035	0.041
FARSA (UniProt Q9Y285)	0.045	-0.001	-0.054	0.009	0	0.119	-0.005	0.009	-0.023	-0.018	-0.006	-0.02	0.048	0.025	0.06	-0.014	-0.063	0.055	0	0.006
G6PD isoform 2 (UniProt P11413)	0.034	0.05	0.024	0.016	0.018	-0.001	-0.002	0.006	0.011	0.001	-0.006	0.001	0.023	0.012	0.018	-0.02	0.045	-0.002	0.024	0.003
GAMT (UniProt Q14353)	0.018	-0.008	0.033	-0.008	-0.01	-0.016	0.036	0.035	0.066	-0.001	0.029	-0.008	0.019	0.013	-0.041	0.071	-0.009	-0.003	-0.003	0.005
EIF1 (UniProt P41567)	-0.006	-0.022	0.063	-0.031	-0.004	0.044	0.011	-0.027	-0.023	0.02	0.026	0.015	-0.016	0.011	0	-0.114	0.059	0.045	-0.043	-0.037
ELAVL1 isoform 2 (UniProt Q15717)	0.047	0.008	0.019	0.025	-0.017	0.001	-0.069	-0.027	0.036	-0.051	0.042	-0.034	-0.016	0.039	-0.009	-0.02	-0.026	-0.042	0.028	0.007
ETHE1 (UniProt O95571)	-0.046	-0.01	0.039	0.021	0.034	-0.007	0.012	-0.046	-0.013	-0.044	-0.029	-0.01	0.03	-0.021	-0.092	0.087	0.022	0.011	0.046	-0.042
EED, A0A5F9ZI63	0.019	0.042	-0.033	0.017	-0.019	-0.012	0.003	0.003	0.023	0.021	-0.026	-0.018	0.008	-0.039	-0.004	0.036	-0.003	-0.016	0.042	-0.008
GBF1 (UniProt Q92538)	0.044	0.043	-0.036	-0.009	0.002	-0.008	-0.012	-0.007	0.023	0.058	0.007	-0.001	0.051	-0.03	-0.011	-0.003	-0.011	-0.015	0.017	0.012
DSN1 (UniProt Q9H410)	-0.021	0.03	0.037	0.014	0.01	-0.025	0.032	-0.034	-0.024	0.002	-0.004	-0.023	0.011	0.001	-0.015	0.024	-0.018	0.017	0.025	-0.011
EEF1AKNMT (UniProt Q8N6R0)	0.048	0.029	-0.02	-0.039	0.005	0	-0.065	0.011	0.053	-0.015	-0.016	0.017	0.096	0.023	0.017	-0.003	-0.024	0.002	-0.021	0.002
DYRK1A (UniProt Q13627)	-0.061	-0.057	-0.004	0.186	0.175	0.016	0.084	-0.008	-0.034	-0.046	-0.019	0.264 (active)	-0.003	0.011	0.01	0.007	0.005	-0.007	-0.024	0.034
ENO1, A0A2R8YEM5	-0.019	0.004	0.011	-0.017	0.031	0.016	0.009	0	0.032	-0.031	-0.013	0.008	-0.012	-0.016	-0.024	-0.032	0.001	0.012	-0.044	0.014
